High-throughput results: PubChem BioAssay, National Center for Advancing Translational Sciences (NCATS)
Shown are actives, neighbours in structure and some others; about 8.8% of the full set was active somewhere.
KB-V1 MDR tox: kills drug-selected multidrug resistant KB-V1 cells; Potency, µM (top dose mostly 46.1 µM), usual class: cytotoxic; 400,000 tested, 3.4% active; AID 1347076; KB-V1 MDR cells viability, CellTiter-Glo, 72 h; note: nearly all actives have a fitted effect of over 60% in size
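Cytotoxicity via CellTiter-Glo luminescence after 72 h compound exposure at 37 degrees C. Cells: drug-selected KB-V1 line, DMEM phenol-red free plus 10% FBS. Compounds tested at multiple concentrations; normalized data fitted to concentration-effect curves.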
HT1080 IDH1KD tx: kills HT-1080 cells with IDH1 knockdown. HT-1080 IDH1 knockdown viability, ATP luminescence, 48 h. Potency, µM (doses to about 46.1 µM), most hits filed as cytotoxic. 360,000 tested, 2% active
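In this qHTS, HT-1080 cells depleted of IDH1 are exposed for 48 h at 37 °C to compound titrations. Toxicity is scored from CellTiter-Glo luminescence, with DMSO as full viability and medium alone as none.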
HT1080-NT tox: kills 2HG-producing HT-1080-NT fibrosarcoma cells. HT-1080-NT fibrosarcoma viability, CellTiter-Glo ATP luminescence, 48 h. 360,000 tested, 1.6% active. AID 686970. Potency, µM (doses to about 46.1 µM), hits mostly cytotoxic;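 note: NT is the 2HG producing partner of a matched IDH1 knockdown line; nearly all actives have a fitted effect of over 55% in size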
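Compounds were tested in concentration-response format on HT-1080-NT cells for 48 hours at 37 degrees C. Cell viability came from CellTiter-Glo luminescence; curves were classified by r2, response magnitude and activity.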
KB-3-1 cytotox: kills parental KB-3-1 adenocarcinoma cells; KB-3-1 viability, CellTiter-Glo ATP luminescence, 72 h; Potency, µM (titrated, usually from 46.1 µM), usual class: cytotoxic; 400,000 tested, 1.4% active; AID 1347075; note: nearly all actives have a fitted effect of over 60% in size
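Parental KB-3-1 viability, qHTS format: 72 h compound exposure, 37 °C; CellTiter-Glo; media-only wells and DMSO plates as controls; concentration-effect fits on corrected data.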
IL1B secr inh: blocks inflammasome-driven IL-1 beta release. THP-1 LPS/ATP IL-1B secretion, AlphaLISA, 16 h; stronger effect = lower value. activity change, % at 57.5 µM. 360,000 tested, 4.7% active; in the data active = activity change below about -50%; inconclusive = mostly about -30% to -49%
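Secreted IL-1B measured by AlphaLISA bead assay after 16 h compound exposure of THP-1 cells; compounds (final up to 57.5 uM) added 1 h before LPS (250 ng/mL) and ATP (1.25 mM) stimulation; lower signal means less secretion.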
Hits are given with their value; - = inactive; ? = inconclusive; . = no result given; ! = not active in a repeat; [ ] = remark or other dose. Unless noted, calls come from the whole dose curve; as a rule, active = well fitted curve in the direction sought with a large enough effect; inconclusive = small, poorly fitted or top-dose-only effect, or another doubt; inactive = no such curve, though single readings can be large; an effect the other way counts as inactive or inconclusive.

SMILES	KB-V1 MDR tox	HT1080 IDH1KD tx	HT1080-NT tox	KB-3-1 cytotox	IL1B secr inh
Cc1ccc(S(=O)(=O)C2(C(=O)NC3CCCC3)CC2)cc1	-	-	-	-	-
CN(C(=O)CSc1nc2c(c(=O)[nH]1)CCCC2)C1CCCCC1	16.4µM	?	-	-	-
CCOC(=O)c1c(C)sc2c1N(C(=O)CCl)c1cc(Cl)ccc1S2	?	18.4µM	23.1µM	?	-101.1
Cc1nc2ccn(Cc3cccs3)c(=O)c2cc1C(=O)N1CCN(c2ccccc2)CC1	-	.	.	-	.
OC1(c2ccc(Br)cc2)CN(c2ccccc2)C2=[N+]1CCS2 (stereo not given)	?	-	-	?	-
Cn1c2c(c(=O)n(C)c1=O)C(C(F)(F)F)(C(F)(F)F)N=C(c1ccccc1Cl)N2	?	-	-	?	-
COc1ccc(CCN2C(=O)c3ccccc3C2c2nnnn2C(C)C)cc1OC (stereo not given)	?	?	-	-	-
O=C(COc1ccccc1)NCC(c1ccco1)N1CCN(c2ccccc2F)CC1 (stereo not given)	15µM	?	-	?	-
CCN(C[C@H]1N[C@@](Cc2ccccc2)(C(=O)OC)[C@H]2C(=O)N(C)C(=O)[C@@H]12)C(=O)C1CCCCC1	-	-	-	-	-
Cc1ccccc1NC(=O)c1sc2nc3c(c(-c4ccco4)c2c1N)CCC3	-	-	-	-	-69
CCCCCCCCCCC[N+](C)(C)CC/C=C1/c2ccccc2Sc2ccc(Cl)cc21	-	?	?	-	-67.0
Cc1ccc(C(C#N)c2ccc3c(C(F)(F)F)cc(C(F)(F)F)nc3n2)cc1 (stereo not given)	?	-	-	?	?
CCCN(CC(=O)Nc1ccccc1C)C(=O)COc1c(C)cccc1C	-	-	-	-	-
COC(=O)c1cc(NS(=O)(=O)c2ccc(NC(C)=O)cc2)ccc1Cl	-	-	-	-	-73.6
O=C(Cn1c(=O)c2ccccc2n(CC(=O)Nc2ccc(F)cc2)c1=O)NCCc1ccccc1	-	.	.	-	.
COc1ccc(-c2nc(CSCC(=O)NCc3ccco3)c(C)o2)cc1	13µM	-	-	-	-
CCCC(O)(c1ccc(Cl)cc1)C(CN1CCOCC1)c1ccccc1 (stereo not given)	-	-	-	-	-
CC(C)(C)NC(=O)c1cccc(NC(=O)c2ccc(NC(=O)c3ccco3)cc2)c1	-	.	.	-	-70.3
C#C[C@]1(O)CC[C@H]2[C@@H]3CCc4cc(O)ccc4[C@H]3CC[C@@]21C	16µM	21µM	9.2µM	?	-
CCN(CC(=O)Nc1c(F)cccc1F)C(=O)c1ccc2c(c1)S(=O)(=O)N=C1CCCCCN12	-	-	-	-	-
COc1ccc(Oc2c(Cl)cnn(-c3ccc(C)cc3)c2=O)cc1	-	-[9.24 µM]	?	-	-114
Cc1ccc(C(c2sc3nc(-c4ccco4)nn3c2O)N2CCCCC2)cc1 (stereo not given)	-	.	.	-	.
CSc1nc(C)c(C(=O)C[n+]2ccc(C)cc2)cc1C#N	-	-	-	-	-
COc1ccc(NC(=O)Cn2c(=O)n(CCCC(=O)NCCc3ccc(C)cc3)c(=O)c3ccccc32)cc1Cl	-	.	.	-	.
CSc1nnc(-c2sc3cc(C(F)(F)F)cnc3c2-c2ccccn2)n1C	18µM	-	-	?	-
SMILES	KB-V1 MDR tox	HT1080 IDH1KD tx	HT1080-NT tox	KB-3-1 cytotox	IL1B secr inh
COc1cc(CN(C(=S)NCC(=O)NC2CCCC2)C2CCCC2)cc(OC)c1OC	13µM	-	-	-	-
CCOc1ccc(NC(=O)c2oc(=O)c3ccccc3c2-c2ccc(C)cc2)cc1	-	.	.	-	.
O=[N+]([O-])c1cnc(Sc2ccncn2)s1	?	16.4µM	5.8µM	18.4µM	-71.5
Cc1ccc(C23CC4CC(CC(NC(=O)NCCN(C)C)(C4)C2)C3)cc1	-	?	20.6µM	-	-
Cc1nn2c(-c3cccc(NC(=O)c4ccco4)c3)nnc2c2ccccc12	-	-	-	-	?
Cc1ccc2c(c1)N(CC(=O)N1CCCCC1)C(=O)C(C)O2 (stereo not given)	-	-	-	-	-
CC(C)c1cn(CC[C@@H]2CC[C@@H](NC(=O)C3CCCCC3)[C@@H](CO)O2)nn1	-	-	-	-	-
CCn1c(SCC(=O)N2CCC(C)CC2)nnc1-c1ccco1	-	-	-	-	-
O=c1cc(CSc2nc(NCc3ccccc3)c3ccccc3n2)nc2ccc(Cl)cn12	2.3µM	-	-	-	-
COc1ccc(NC(=O)Nc2nc(C(N)C3CCCCC3)cs2)cc1 (stereo not given)	-	?	?	-	?
CC(=O)Nc1cc(-c2ccc(N3CCN(C)CC3)cc2)cn2c(-c3ccc(F)c(Cl)c3)cnc12	?	16µM	21µM	?	.
CCCn1c(NCc2cccc(OC)c2O)nc2ccccc21	8.2µM	-	-	-	-
COc1ccc(NC(=O)CN(c2ccccc2F)S(=O)(=O)c2ccc(C)cc2)cc1	-	-	-	-	-
C/C(=N/NC(N)=S)c1ccc(Br)s1	8.2µM	?	?	?	-
CCNC(=O)NC(=O)COC(=O)c1ccccc1SCC(=O)NC(=O)NCC	-	29.1µM	-	-	-
COc1ccc(-n2cnc3cc(C(=O)NCCC4=CCCCC4)ccc32)cc1	-	.	.	-	.
Cc1ccsc1C(=O)OCC(=O)NCCNC(=O)COC(=O)c1sccc1C	-	-	-	-	-
CCO[C@H]1OC(C(=O)N2CCOCC2)=C[C@@H](c2cn(C(C)=O)c3ccccc23)[C@@H]1CCCO	-	-	-	-	-
CC(NCCC1(C(C)C)CCOC(C)(C)C1)c1cccs1 (stereo not given)	-	-	-	-	-
